Our source for the inhibition values is PubChem BioAssay AID765 (NMMLSC, 2007).

Active and inactive are the calls of the source. No stated cut-off is given here; in the data, active means inhibition above about 31%; inactive means the rest.

The target in this assay is N-formyl peptide receptor 2 (Homo sapiens) (UniProt P25090). Put plainly: FPRL1 fluorescent ligand binding inhibitors, cell-based, flow cytometry, single concentration (AID 765). As to conditions: FPRL1-expressing cells, active compounds read high; at 5.1 µM unless noted. For orientation: Flow cytometry measures light scatter and fluorescence of single cells or particles in a stream.
Chain of N-formyl peptide receptor 2 (Homo sapiens) (P25090 whole entry, looked up): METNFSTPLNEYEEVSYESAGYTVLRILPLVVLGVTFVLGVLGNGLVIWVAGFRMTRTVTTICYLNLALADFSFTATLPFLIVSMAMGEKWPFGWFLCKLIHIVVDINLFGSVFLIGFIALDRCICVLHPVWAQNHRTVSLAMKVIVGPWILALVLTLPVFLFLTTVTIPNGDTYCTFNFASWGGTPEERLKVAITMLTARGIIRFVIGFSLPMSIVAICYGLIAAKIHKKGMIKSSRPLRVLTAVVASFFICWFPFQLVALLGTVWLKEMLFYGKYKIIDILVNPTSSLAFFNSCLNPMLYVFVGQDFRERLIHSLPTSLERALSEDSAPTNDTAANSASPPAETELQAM
By inhibition is commonly meant the change of the read-out against control, counted positive when it falls. As for `COc1ccc(-c2cn3cccnc3n2)cc1NC(=O)c1ccc(OC)c(OC)c1`, the inhibition is -6% [at 5.5 µM] (inactive).

As for `COc1ccc(CC(=O)Nc2cc(-c3cn4cccnc4n3)ccc2OC)cc1`, the inhibition was 64.2% [at 5.7 µM] (active).

In the case of `CC(C)(C)OC(=O)N1CCN(c2nc(-c3ccccc3)c3cc([N+](=O)[O-])ccc3n2)CC1`, the inhibition is 14.7% (inactive).

In the case of `Clc1ccccc1N1CCN(c2nc(-c3ccccc3)c3cc(Br)ccc3n2)CC1`, the inhibition was 5.1% [at 4.6 µM] (inactive).

On to `COc1ccc(-c2cn3cccnc3n2)cc1NC(=O)C(C)Oc1ccccc1` (stereo unspecified), for which the inhibition is -8.6% [at 5.7 µM] (inactive).

As to `COc1ccc(-c2cn3cccnc3n2)cc1NC(=O)c1ccccc1Cl`, the inhibition was 19% [at 5.9 µM] (inactive).

Regarding `COc1ccc(-c2cn3cccnc3n2)cc1NC(=O)c1ccc(F)c(F)c1`, the inhibition is -13.5% [at 5.8 µM] (inactive).

In the case of `CCC(CC)C(=O)Nc1cc(-c2cn3cccnc3n2)ccc1OC`, the inhibition was 11.5% [at 6.6 µM] (inactive).

For the molecule `COc1ccccc1N1CCN(c2nc(-c3ccc(F)cc3)cc(C(F)(F)F)n2)CC1`, the inhibition is -8.4% (inactive).

With `COc1ccc(-c2cn3cccnc3n2)cc1NC(=O)c1cccc(C(F)(F)F)c1`, the inhibition is 3.7% [at 5.4 µM] (inactive).

For the molecule `COc1cccc(-c2cc(C(F)(F)F)nc(N3CCN(C(c4ccccc4)c4ccccc4)CC3)n2)c1`, the inhibition was -3.9% [at 4.4 µM] (inactive).

For `O=C(O)/C=C\C(=O)N1CCN(c2nc(-c3ccccc3)c3cc(Br)ccc3n2)CC1`, the inhibition was 15.8% [at 4.8 µM] (inactive).

Regarding `O=C(c1cccc(F)c1)N1CCN(c2nc(-c3cccs3)cc(C(F)(F)F)n2)CC1`, the inhibition is -12.6% (inactive).

With `Clc1cccc(-c2nc(N3CCN(C4CCCCC4)CC3)nc3c2COc2ccccc2-3)c1`, the inhibition was -1.5% [at 4.8 µM] (inactive).

Turning to `Cc1ccc2nc(N3CCN(C(=O)CCC(=O)O)CC3)nc(-c3ccccc3)c2c1`, the inhibition was 6.9% [at 5.5 µM] (inactive).

For the molecule `COc1ccc(-c2cn3cccnc3n2)cc1NC(=O)c1cccc(Br)c1`, the inhibition is 0.7% [at 5.3 µM] (inactive).

For the molecule `CN1CCN(c2nc(-c3ccccc3)c3cc(Cl)ccc3n2)CC1`, the inhibition is -15% [at 6.6 µM] (inactive).

For the molecule `COc1ccc(-c2cc(C#N)nc(N3CCN(c4ccccc4)CC3)n2)cc1`, the inhibition is 5.3% [at 6 µM] (inactive).

As to `COc1ccc(-c2cc(C(F)(F)F)nc(N3CCN(Cc4ccccc4)CC3)n2)cc1OC`, the inhibition is 69.2% [at 4.9 µM] (active).

With `FC(F)(F)c1cc(-c2ccco2)nc(N2CCN(C(c3ccccc3)c3ccccc3)CC2)n1`, the inhibition was -10.5% [at 4.8 µM] (inactive).

Turning to `O=C(c1ccccc1)N1CCN(c2nc(-c3ccccc3)c3ccccc3n2)CC1`, the inhibition was -1.3% [at 5.6 µM] (inactive).

Consider `COc1ccc(-c2cn3cccnc3n2)cc1NC(=O)c1cc(Br)ccc1Cl`, for which the inhibition is 4.3% [at 4.9 µM] (inactive).

For the molecule `COc1ccc(-c2cn3cccnc3n2)cc1NC(=O)c1ccccc1Br`, the inhibition was 3.2% [at 5.3 µM] (inactive).

Take `CCC(=O)Nc1cc(-c2cn3cccnc3n2)ccc1OC`: the inhibition is 41.3% [at 7.5 µM] (active).

Take `O=C(c1ccc(Cl)cc1)N1CCN(c2nc(-c3ccccc3)c3ccccc3n2)CC1`: the inhibition was 1.6% [at 5.2 µM] (inactive).

For the molecule `O=C(N1CCN(c2nc(-c3ccccc3)c3cc([N+](=O)[O-])ccc3n2)CC1)C(F)(F)F`, the inhibition was -4.2% [at 5.2 µM] (inactive).

As to `COc1ccc(C2CC(=O)c3cnc(N4CCN(Cc5ccc6c(c5)OCO6)CC4)nc3C2)cc1` (stereo unspecified), the inhibition was 8% [at 4.7 µM] (inactive).

`O=C(c1ccccc1Cl)N1CCN(c2nc(-c3ccccc3)c3cc(Cl)ccc3n2)CC1`: the inhibition is 4.5% [at 4.8 µM] (inactive).

Turning to `COc1cccc(-c2cc(C(F)(F)F)nc(N3CCN(c4ccccc4OC)CC3)n2)c1`, the inhibition is -10.4% [at 5 µM] (inactive).

For the molecule `COc1ccc(-c2cn3cccnc3n2)cc1NC(=O)c1ccco1`, the inhibition was -8.1% [at 6.7 µM] (inactive).

On to `CCOC(=O)N1CCN(c2nc(-c3ccc(OC)c(OC)c3)cc(C(F)(F)F)n2)CC1`, for which the inhibition was 36.1% (active).

Turning to `FC(F)(F)c1cc(-c2cccs2)nc(N2CCN(C(c3ccccc3)c3ccccc3)CC2)n1`, the inhibition is -11% [at 4.6 µM] (inactive).

As to `O=C(O)/C=C/C(=O)N1CCN(c2nc(-c3ccccc3)c3ccccc3n2)CC1`, the inhibition was 6.6% [at 5.7 µM] (inactive).

On to `O=C(N1CCN(c2nc(-c3ccccc3)c3ccccc3n2)CC1)C(F)(F)F`, for which the inhibition was 24.8% [at 5.8 µM] (inactive).

`COc1ccc(-c2cn3cccnc3n2)cc1NC(=O)c1ccccc1F`: the inhibition is 0.8% [at 6.1 µM] (inactive).

Take `CCOC(=O)N1CCN(c2nc(-c3ccccc3)c3cc(C)ccc3n2)CC1`: the inhibition is 3.4% [at 5.9 µM] (inactive).
